Experimental findings from PubChem BioAssay (NCATS) are described below.

Results filed as inconclusive are left out. Where a call stands in place of a potency, no number is given. The source made the active and inactive calls. The call rests on the fitted dose curve; in most records, active means well fitted curve in the direction sought with a large enough effect; inconclusive means small, poorly fitted or top-dose-only effect, or another doubt; inactive means no such curve, though single readings can be large; an effect the other way counts as inactive or inconclusive.

Assay [1] in a line: NS1 protein of Zika virus - qHTS assay to identify small molecule inhibitors in human HEK 293 cells (AID 1347053). Further: nearly all actives have a fitted effect of over 55% in size. To be noted: HEK293 ZIKV MR766 infection, NS1 TR-FRET, 24 h; series mostly up to 46.1 µM. In outline:
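In this cell-based screen, HEK 293 cultures received compound for one hour before Zika MR766 at MOI = 0.5. NS1 was quantified 24 hours later by TR-FRET, normalized to virus-free wells and infected wells.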

Assay [2] is described as follows: qHTS of pediatric cancer cell lines to identify multiple opportunities for drug repurposing: Primary screen for TC32 cells (AID 1347089). Further: nearly all actives have a fitted effect of over 60% in size. The note with it: TC32 Ewing sarcoma viability, CellTiter-Glo luminescence, 48 h; series mostly up to 45.8 µM. In outline:
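A viability screen of TC32 cells was run over 48 h, with primary MIPE doses spanning 0.78 nM–46 µM and NPC doses 0.59 nM–46 µM. ATP luminescence (CellTiter-Glo) served as the read-out.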
Potency means the concentration at half of the fitted maximal effect.

Regarding `N#CC1(c2cccc(C(=O)Nc3cc(Oc4ccc5nc(NC(=O)C6CC6)sc5n4)ccc3F)c2Cl)CC1`, the Potency in assay [1] was 2.35 µM (active). As for `CN(C)S(=O)(=O)c1ccc2c(c1)C(=Cc1cc3c([nH]1)CCCC3)C(=O)N2`, the Potency result in assay [1] and in assay [2] was “inactive” throughout. On to `O=C1CN2Cc3c(ccc(Cl)c3Cl)N=C2N1`, for which the Potency entry in assay [1] is “inactive”. For the compound `CC[C@H](C)n1cc(C)c2c(C(=O)NCc3c(C)cc(C)[nH]c3=O)cc(-c3ccc(N4CCNCC4)nc3)cc21`, the Potency result in assay [1] is “inactive”. `CN1CCN(c2ncc(-c3cc(Cl)cc(Cl)c3Cl)c(N)n2)CC1`: the Potency entry in assay [1] and in assay [2] was “inactive” throughout. For `CCC[C@H](N[C@@H](C)C(=O)N1[C@@H]2CCCC[C@H]2C[C@H]1C(=O)O)C(=O)OCC`, the Potency result in assay [1] and in assay [2] was “inactive” in each case. Consider `Nc1ccn([C@@H]2O[C@H](CO)[C@@H](O)[C@H]2O)c(=O)n1`, for which the Potency entry in assay [1] was “inactive”. In assay [2], the Potency was 0.0294 µM (active). Regarding `Cc1nc(NC(=O)N2CCC[C@@H]2C(N)=O)sc1-c1csc(C(C)(C)C)n1`, the Potency entry in assay [1] is “inactive”.

For the compound `CC(O)=C(C#N)C(=O)Nc1ccc(C(F)(F)F)cc1`, in assay [1], the Potency was 13.2 µM (active). As for `Cc1cccc(Nc2nc(N[C@@H]3CCCC[C@H]3N)ncc2C(N)=O)c1`, the Potency in assay [1] is 23.5 µM (active). Moreover, the Potency result in assay [2] was “inactive”. In the case of `O=C(c1ccc(C=Cc2n[nH]c3ccccc23)cc1)N1CCNCC1`, in assay [2], the Potency was 4.66 µM (active). Same read-out and setting: the value for `CCN1CCC(n2cc(CNc3cc(Cl)c4ncc(C#N)c(Nc5ccc(F)c(Cl)c5)c4c3)nn2)CC1` was “inactive”.

Take `COc1cc(N2CCN(C)CC2)ccc1Nc1nc(N)c(C(=O)c2c(Cl)cccc2Cl)s1`: the Potency result in assay [1] and in assay [2] was “inactive” in each case. For `NC(=O)c1noc([C@H](CCCC2CCCCC2)CC(=O)NO)n1`, in assay [2], the Potency result was “inactive”. On the same count and under the same terms, to `Cc1cc(OCCCS(C)(=O)=O)cc(C)c1-c1cccc(COc2ccc3c(c2)OC[C@H]3CC(=O)O)c1` belongs “inactive”. `COc1cc2c(cc1Cc1cccc(Cl)c1F)c(=O)c(C(=O)O)cn2[C@H](CO)C(C)C`: in assay [2], the Potency result is “inactive”. Same read-out and setting: to `O=C(Nc1ncc(SCCN2CCCC2)s1)[C@]1(c2ccc(S(=O)(=O)C3CC3)cc2)C[C@@H]1C1CCCCC1` belongs “inactive”. Consider `Nc1nc(Cl)nc2c1ncn2[C@@H]1O[C@H](CO)[C@@H](O)[C@H]1F`, for which the Potency in assay [2] was 0.0234 µM (active).

For `C[C@@]1(C(=O)Nc2ccc(F)nc2)CCCN1c1nc(Nc2cc(C3CC3)[nH]n2)c2cccn2n1`, in assay [2], the Potency is 0.165 µM (active). Still for that read-out and setting: the value for `Cc1ccc2c(c1)C(=O)[C@]1(O)CCN(c3ccccc3)C1=N2` was “inactive”. Same read-out and setting: the value for `CN[C@@H]1CN(c2ccc3c(=O)c(C(=O)O)cn(-c4nccs4)c3n2)C[C@@H]1OC` was 12.8 µM (active); that for `Cn1cnc(-c2cc3nccc(Oc4ccc(NC(=S)NC(=O)Cc5ccccc5)cc4F)c3s2)c1` was “inactive”. The same measure, in the same setting: to `Cc1ccc(NC(=O)c2ccc(CN3CCN(C)CC3)cc2)cc1Nc1nc(-c2cccnc2)cs1` belongs “inactive”.

In the case of `CC(C)(O)CC(=O)NCCn1ccc2ncnc(Nc3ccc(Oc4cccc(C(F)(F)F)c4)c(Cl)c3)c21`, the Potency entry in assay [2] was “inactive”.

`CCC[C@H](Nc1nc(-c2ccc(NC(=O)NCC)c(OC)c2)ncc1C)c1cccnc1`: in assay [2], the Potency was 0.093 µM (active). The same measure, in the same setting: to `OC(c1cc(C(F)(F)F)nc2c(C(F)(F)F)cccc12)C1CCCCN1` (stereo not drawn) belongs “inactive”; to `NC(=O)c1nnn(Cc2cc(Cl)c(C(=O)c3ccc(Cl)cc3)c(Cl)c2)c1N`, “inactive”; to `CNc1nc(-c2ccc3c(N)n[nH]c3c2)cc(N2C[C@@H](C(=O)NC3CCCCC3)CC[C@@H]2C)n1`, “inactive”. The same measure, in the same setting: the value for `CC(C)C[C@H](NC(=O)c1cc2ccccc2s1)C(=O)N1CCN(C(=O)[C@H](CO)NS(=O)(=O)c2ccc(Cl)cc2Cl)CC1` was “inactive”; that for `COC1CCC(C(=O)c2ccc3nc4c(cc3c2)CCCO4)CC1` (stereo not drawn) was “inactive”. The same measure, in the same setting: to `O=C(Nc1cccc2c(=O)cc(-c3nn[nH]n3)oc12)c1ccc(OCCCCc2ccccc2)cc1` belongs “inactive”. Turning to `CC(C)(C)c1nc(-c2cccc(NS(=O)(=O)c3c(F)cccc3F)c2F)c(-c2ccnc(N)n2)s1`, the Potency entry in assay [1] and in assay [2] was “inactive” each time. Consider `CCNC(=O)Nc1ccc(Oc2ncnc(N)c2C=NOC)cc1Cl`, for which the Potency result in assay [1] and in assay [2] was “inactive” in each case. In the case of `CN1CC(=O)N2C(Cc3c([nH]c4ccccc34)[C@H]2c2ccc3c(c2)OCO3)C1=O` (stereo partly drawn), in assay [2], the Potency result is “inactive”. Still for that read-out and setting: the value for `O=C(Nc1cccc(C(F)(F)F)c1)Nc1cc(S(=O)(=O)NC2CC2)ccc1-c1ccsc1` was “inactive”; that for `CO[C@H]1/C=C\O[C@@]2(C)Oc3c(C)c(O)c4c(O)c(c(C=NN5CCN(C6CCCC6)CC5)c(O)c4c3C2=O)NC(=O)C(C)=CC=C[C@H](C)[C@H](O)[C@@H](C)[C@@H](O)[C@@H](C)[C@H](OC(C)=O)[C@H]1C` was 0.523 µM (active); that for `O=C(C=Cc1ccc(O)cc1)c1ccc(O)cc1O` was “inactive”. Take `CC(=O)OCC(=O)[C@@]1(O)CC[C@H]2[C@@H]3CCC4=CC(=O)C=C[C@]4(C)[C@@H]3[C@@H](O)C[C@@]21C`: the Potency result in assay [1] and in assay [2] was “inactive” each time. Consider `C[C@H]1COC2=C1C(=O)C(=O)c1c2ccc2c1CCCC2(C)C`, for which the Potency result in assay [1] and in assay [2] was “inactive” in each case. Consider `COc1ccc(Cn2ccc3ccc(C(=O)NO)cc32)cc1`, for which, in assay [2], the Potency entry was “inactive”.

As to `C[C@@H]1CC=CC=CC=CC=C[C@@H](O[C@@H]2O[C@H](C)[C@@H](O)[C@H](N)[C@H]2O)C[C@@H]2O[C@](O)(C[C@@H](O)C[C@@H]3O[C@@H]3C=CC(=O)O1)C[C@H](O)[C@@H]2C(=O)O`, the Potency entry in assay [1] and in assay [2] was “inactive” throughout. As to `Fc1ccc(C(c2ccc(F)cc2)N2CCN(CC=Cc3ccccc3)CC2)cc1`, the Potency result in assay [1] and in assay [2] was “inactive” each time. With `O=c1[nH]c(=O)n([C@H]2C[C@@H](O)[C@@H](CO)O2)cc1C(F)(F)F`, the Potency in assay [2] was 7.39 µM (active). Regarding `CC[C@@H]([C@H](C)O)n1ncn(-c2ccc(N3CCN(c4ccc(OCC5CO[C@@](Cn6cncn6)(c6ccc(F)cc6F)C5)cc4)CC3)cc2)c1=O` (stereo partly drawn), the Potency entry in assay [2] is “inactive”. In the case of `CCC(=O)OCC(=O)[C@@]1(OC(=O)CC)[C@@H](C)C[C@@H]2[C@H]3CCC4=CC(=O)C=C[C@]4(C)[C@@]3(F)[C@@H](O)C[C@@]21C`, in assay [2], the Potency result is “inactive”. Regarding `CCC(=C(c1ccc(O)cc1)c1ccc(OCCNC)cc1)c1ccccc1`, the Potency entry in assay [1] and in assay [2] was “inactive” each time. `Cc1cc(-c2ncc(CC(=O)Nc3ccc(-c4cnccn4)cn3)cc2C)ccn1`: the Potency result in assay [1] and in assay [2] was “inactive” each time.

For `C#CCN(C)CC1=Cc2ccccc2Oc2ccccc21`, the Potency entry in assay [2] was “inactive”. On the same count and under the same terms, to `CCCCc1ccc(NS(=O)(=O)c2ccc(C)c(C(=O)N3CCN(c4cccc(C)c4C)CC3)c2)cc1` belongs “inactive”.
